Data from the supplement of paper PMC11732987, “Enantioselective OTUD7B fragment discovery through chemoproteomics screening and high-throughput optimisation” (Communications Chemistry, 2025).
Unmarked numbers belong to inactive results.

Columns and labels:
Assay in all cases: log2 ratio of Biotin-Ahx-Ub-VS probe labelling (fragment/DMSO); higher = less target engagement (more negative = stronger competition), active = hit call of the paper (q ≤ 0.05, log2 ratio ≤ -1)
Settings in all cases: compound concentration: 200 uM; treatment time: 3 h
OTUD6B = molecular target: T1, OTUD6B (UniProt Q8N6M0)
T1 sequence (whole entry): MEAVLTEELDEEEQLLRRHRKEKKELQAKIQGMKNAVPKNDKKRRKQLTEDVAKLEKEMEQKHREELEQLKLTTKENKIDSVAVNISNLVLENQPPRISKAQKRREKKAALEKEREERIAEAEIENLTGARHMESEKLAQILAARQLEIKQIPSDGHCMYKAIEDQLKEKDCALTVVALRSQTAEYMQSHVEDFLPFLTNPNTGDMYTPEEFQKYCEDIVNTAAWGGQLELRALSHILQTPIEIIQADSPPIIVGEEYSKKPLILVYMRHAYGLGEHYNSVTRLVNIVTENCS
In short: (§1)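 Fragment (200 µM) or vehicle was incubated for 3 h with triplicate HEK293T lysate samples of 495 µg, which were then treated with Biotin-Ahx-Ub-VS at 0.5 µM final for 1 h. Labelled DUBs were enriched on NeutrAvidin, digested with LysC and trypsin, and analysed by diaPASEF LC-MS/MS. Values are average log2 fragment/vehicle ratios from an unpaired t-test on global-median-normalised Spectronaut label-free quantities, using proteins with ≥2 unique peptides.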

OTUD7B = molecular target: T2, OTUD7B (UniProt Q6GQQ9)
T2 sequence (whole entry): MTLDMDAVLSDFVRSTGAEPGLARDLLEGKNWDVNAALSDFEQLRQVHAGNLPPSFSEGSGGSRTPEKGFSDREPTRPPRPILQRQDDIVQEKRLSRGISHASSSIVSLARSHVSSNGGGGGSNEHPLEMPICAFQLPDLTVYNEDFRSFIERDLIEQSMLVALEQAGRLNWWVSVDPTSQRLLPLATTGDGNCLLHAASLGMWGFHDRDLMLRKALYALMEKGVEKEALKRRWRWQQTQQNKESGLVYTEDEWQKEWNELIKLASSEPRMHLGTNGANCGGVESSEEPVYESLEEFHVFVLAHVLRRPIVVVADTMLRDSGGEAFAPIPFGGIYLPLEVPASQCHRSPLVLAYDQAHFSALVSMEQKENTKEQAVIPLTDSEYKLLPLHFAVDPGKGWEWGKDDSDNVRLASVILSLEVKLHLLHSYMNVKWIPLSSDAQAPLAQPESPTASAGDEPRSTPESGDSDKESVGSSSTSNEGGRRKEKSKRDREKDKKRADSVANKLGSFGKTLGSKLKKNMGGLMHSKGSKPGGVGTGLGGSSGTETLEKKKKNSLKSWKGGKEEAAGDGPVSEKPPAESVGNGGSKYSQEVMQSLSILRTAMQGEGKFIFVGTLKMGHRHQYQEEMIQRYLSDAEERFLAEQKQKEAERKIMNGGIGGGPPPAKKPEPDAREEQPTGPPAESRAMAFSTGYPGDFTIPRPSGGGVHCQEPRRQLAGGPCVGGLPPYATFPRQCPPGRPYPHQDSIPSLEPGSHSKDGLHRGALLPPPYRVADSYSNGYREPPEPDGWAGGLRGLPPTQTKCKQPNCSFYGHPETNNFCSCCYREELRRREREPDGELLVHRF
In short: as §1

PRPF8 = PRPF8 (UniProt Q6P2Q9)
In short: as §1

PSMD7 = molecular target: T3, PSMD7 (UniProt P51665)
T3 sequence (whole entry): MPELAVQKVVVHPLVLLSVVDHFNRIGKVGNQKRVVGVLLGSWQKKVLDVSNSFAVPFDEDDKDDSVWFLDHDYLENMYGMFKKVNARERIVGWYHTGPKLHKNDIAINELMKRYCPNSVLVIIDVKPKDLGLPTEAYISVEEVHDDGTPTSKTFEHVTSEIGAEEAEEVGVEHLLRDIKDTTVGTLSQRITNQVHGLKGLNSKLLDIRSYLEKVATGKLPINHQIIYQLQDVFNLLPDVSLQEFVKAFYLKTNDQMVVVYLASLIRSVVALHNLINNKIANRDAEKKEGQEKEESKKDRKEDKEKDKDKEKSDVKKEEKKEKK
In short: as §1

UCHL1 = UCHL1 (UniProt P09936)
In short: as §1

UCHL3 = molecular target: T4, UCHL3 (UniProt P15374)
T4 sequence (whole entry): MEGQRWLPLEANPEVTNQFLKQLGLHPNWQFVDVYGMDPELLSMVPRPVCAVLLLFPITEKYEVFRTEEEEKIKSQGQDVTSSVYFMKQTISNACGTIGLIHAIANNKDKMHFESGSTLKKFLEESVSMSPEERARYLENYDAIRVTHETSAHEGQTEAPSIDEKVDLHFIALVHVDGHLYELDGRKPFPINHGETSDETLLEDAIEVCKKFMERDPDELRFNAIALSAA
In short: as §1

UCHL5 = molecular target: T5, UCHL5 (UniProt Q9Y5K5)
T5 sequence (whole entry): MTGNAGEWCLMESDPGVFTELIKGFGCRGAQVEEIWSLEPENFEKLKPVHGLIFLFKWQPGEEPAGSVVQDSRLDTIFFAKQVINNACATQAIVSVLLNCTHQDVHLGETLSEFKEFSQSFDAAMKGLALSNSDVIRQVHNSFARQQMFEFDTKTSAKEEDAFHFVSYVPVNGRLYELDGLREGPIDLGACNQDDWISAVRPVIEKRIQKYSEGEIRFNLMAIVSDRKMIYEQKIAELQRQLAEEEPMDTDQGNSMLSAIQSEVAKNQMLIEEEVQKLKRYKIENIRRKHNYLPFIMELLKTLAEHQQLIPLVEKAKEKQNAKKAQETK
In short: as §1

USP10 = USP10 (UniProt Q14694)
In short: as §1

USP15 = molecular target: T6, USP15 (UniProt Q9Y4E8)
T6 sequence (whole entry): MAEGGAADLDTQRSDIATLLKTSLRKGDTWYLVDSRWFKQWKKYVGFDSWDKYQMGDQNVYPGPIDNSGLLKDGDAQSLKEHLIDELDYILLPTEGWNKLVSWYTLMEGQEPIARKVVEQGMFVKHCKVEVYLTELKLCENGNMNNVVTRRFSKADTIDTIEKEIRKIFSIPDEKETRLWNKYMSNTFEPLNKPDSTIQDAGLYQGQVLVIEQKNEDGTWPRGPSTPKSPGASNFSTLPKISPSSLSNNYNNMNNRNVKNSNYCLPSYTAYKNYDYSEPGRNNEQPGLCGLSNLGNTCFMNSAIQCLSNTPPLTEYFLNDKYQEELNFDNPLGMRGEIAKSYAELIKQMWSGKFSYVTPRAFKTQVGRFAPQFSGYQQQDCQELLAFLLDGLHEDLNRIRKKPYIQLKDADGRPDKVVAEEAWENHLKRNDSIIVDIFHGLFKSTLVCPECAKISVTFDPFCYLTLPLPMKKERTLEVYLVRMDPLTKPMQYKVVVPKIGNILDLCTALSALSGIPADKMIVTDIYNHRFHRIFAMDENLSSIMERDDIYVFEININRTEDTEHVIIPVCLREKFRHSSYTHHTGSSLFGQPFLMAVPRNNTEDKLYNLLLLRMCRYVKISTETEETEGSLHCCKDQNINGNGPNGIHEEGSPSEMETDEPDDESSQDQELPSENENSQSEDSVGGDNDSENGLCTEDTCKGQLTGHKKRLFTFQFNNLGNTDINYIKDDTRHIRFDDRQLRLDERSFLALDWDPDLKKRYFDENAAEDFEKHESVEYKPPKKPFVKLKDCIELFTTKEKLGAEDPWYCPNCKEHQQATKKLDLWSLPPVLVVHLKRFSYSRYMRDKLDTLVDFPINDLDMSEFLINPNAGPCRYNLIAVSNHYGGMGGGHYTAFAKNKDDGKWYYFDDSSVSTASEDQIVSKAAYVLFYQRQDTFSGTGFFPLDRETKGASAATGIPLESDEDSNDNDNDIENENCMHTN
In short: as §1

USP16 = USP16 (UniProt Q9Y5T5)
In short: as §1

USP16, sequence (Q9Y5T5 whole entry, looked up): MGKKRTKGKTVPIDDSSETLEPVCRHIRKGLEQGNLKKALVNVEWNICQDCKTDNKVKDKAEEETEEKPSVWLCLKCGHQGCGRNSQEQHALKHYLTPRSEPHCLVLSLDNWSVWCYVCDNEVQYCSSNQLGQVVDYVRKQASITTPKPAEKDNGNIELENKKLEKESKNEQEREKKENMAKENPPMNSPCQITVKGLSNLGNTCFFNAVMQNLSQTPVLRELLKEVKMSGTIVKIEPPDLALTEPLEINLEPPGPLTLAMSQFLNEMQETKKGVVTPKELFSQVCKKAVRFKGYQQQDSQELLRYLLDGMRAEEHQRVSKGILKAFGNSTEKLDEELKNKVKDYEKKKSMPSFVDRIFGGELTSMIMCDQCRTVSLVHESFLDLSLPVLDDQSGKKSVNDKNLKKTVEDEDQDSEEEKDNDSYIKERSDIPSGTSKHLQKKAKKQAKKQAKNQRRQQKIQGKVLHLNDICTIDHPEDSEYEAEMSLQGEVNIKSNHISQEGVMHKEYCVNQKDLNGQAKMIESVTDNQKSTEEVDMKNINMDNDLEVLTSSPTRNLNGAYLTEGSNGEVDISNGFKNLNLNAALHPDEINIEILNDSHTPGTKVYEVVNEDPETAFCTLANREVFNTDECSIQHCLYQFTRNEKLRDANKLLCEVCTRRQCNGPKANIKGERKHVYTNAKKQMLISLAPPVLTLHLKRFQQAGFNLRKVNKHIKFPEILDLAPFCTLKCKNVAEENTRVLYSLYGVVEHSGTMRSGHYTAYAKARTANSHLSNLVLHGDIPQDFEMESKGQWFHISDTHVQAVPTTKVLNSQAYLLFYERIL
USP10, sequence (Q14694 whole entry): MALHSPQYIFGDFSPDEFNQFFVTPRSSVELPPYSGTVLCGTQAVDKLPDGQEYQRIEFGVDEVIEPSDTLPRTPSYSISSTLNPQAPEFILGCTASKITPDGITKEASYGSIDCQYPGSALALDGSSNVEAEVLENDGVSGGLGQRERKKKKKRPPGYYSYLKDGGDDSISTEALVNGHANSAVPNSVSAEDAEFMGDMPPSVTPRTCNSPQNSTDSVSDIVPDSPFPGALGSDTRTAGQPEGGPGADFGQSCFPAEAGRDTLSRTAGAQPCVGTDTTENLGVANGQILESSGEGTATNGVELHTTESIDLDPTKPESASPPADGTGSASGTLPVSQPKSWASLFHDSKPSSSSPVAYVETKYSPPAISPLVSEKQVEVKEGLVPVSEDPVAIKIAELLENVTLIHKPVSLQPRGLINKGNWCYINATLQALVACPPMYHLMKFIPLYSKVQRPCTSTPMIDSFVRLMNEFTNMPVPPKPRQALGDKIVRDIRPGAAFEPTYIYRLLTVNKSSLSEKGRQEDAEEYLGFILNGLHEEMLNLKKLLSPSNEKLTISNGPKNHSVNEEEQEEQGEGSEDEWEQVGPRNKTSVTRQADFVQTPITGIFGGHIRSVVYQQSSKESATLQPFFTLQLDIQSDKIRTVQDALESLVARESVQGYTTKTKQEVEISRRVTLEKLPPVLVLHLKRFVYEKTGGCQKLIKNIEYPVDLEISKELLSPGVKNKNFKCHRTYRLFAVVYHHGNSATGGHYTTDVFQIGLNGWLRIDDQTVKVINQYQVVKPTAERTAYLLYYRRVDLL
UCHL1, sequence (P09936 whole entry, looked up): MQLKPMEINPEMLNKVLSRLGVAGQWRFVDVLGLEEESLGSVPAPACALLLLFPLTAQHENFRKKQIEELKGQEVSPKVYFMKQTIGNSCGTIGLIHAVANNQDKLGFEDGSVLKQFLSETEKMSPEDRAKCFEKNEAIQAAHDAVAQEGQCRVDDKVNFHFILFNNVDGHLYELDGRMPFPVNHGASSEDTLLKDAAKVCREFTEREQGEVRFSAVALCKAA

Compound: Cl.Cn1ncc2c1CCCC2NC(=O)CCl (stereo not given)
- log2 ratio of Biotin-Ahx-Ub-VS probe labelling (OTUD6B): -0.272
- log2 ratio of Biotin-Ahx-Ub-VS probe labelling (OTUD7B): -2.04 (active)
- log2 ratio of Biotin-Ahx-Ub-VS probe labelling (PRPF8): 0.261
- log2 ratio of Biotin-Ahx-Ub-VS probe labelling (PSMD7): 0.0323
- log2 ratio of Biotin-Ahx-Ub-VS probe labelling (UCHL1): -1.71 (active)
- log2 ratio of Biotin-Ahx-Ub-VS probe labelling (UCHL3): 0.241
- log2 ratio of Biotin-Ahx-Ub-VS probe labelling (UCHL5): -0.145
- log2 ratio of Biotin-Ahx-Ub-VS probe labelling (USP10): -0.078
- log2 ratio of Biotin-Ahx-Ub-VS probe labelling (USP15): -0.335
- log2 ratio of Biotin-Ahx-Ub-VS probe labelling (USP16): -0.096
